# Assay results as given in PubChem BioAssay AID2232 (The Scripps Research Institute Molecular Screening Center, 2010).
# Screen size: about 1,100 compounds; about 790 (72%) were called active.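 The calls were made as follows: active = mean inhibition across replicates above the hit cutoff set in the primary screen (cut at about 26% in these data); inactive = the rest.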 So high a share suggests a set chosen from earlier hits. Not all results are given here.
# Target: Acyl-protein thioesterase 2 (Homo sapiens) (UniProt O95372)
# Assay: inhibition of human lysophospholipase 2 – biochemical, fluorescence polarization, FP-Rh probe ABPP, counter-screen for PME1 inhibitor project, confirmation (AID 2232);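 also: blocked labeling of the enzyme by serine hydrolase FP-Rh probe lowers polarization; 0% = enzyme with DMSO and 100% = wells lacking LYPLA2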
# Conditions: recombinant LYPLA2, FP-Rh probe fluorescence polarization; at 5.9 µM; active compounds read high
# Chain of Acyl-protein thioesterase 2 (Homo sapiens) (O95372 whole entry, looked up): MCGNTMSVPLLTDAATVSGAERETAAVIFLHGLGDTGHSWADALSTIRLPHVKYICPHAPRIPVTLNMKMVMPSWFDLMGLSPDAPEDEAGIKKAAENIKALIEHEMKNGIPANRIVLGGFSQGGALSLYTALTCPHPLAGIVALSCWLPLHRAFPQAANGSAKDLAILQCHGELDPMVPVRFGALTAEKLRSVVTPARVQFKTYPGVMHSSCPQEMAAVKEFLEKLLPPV
row,SMILES,inhibition
1,Cc1c(C)c2ccc(OCC(=O)N3CCN(c4cccc(Cl)c4)CC3)cc2oc1=O,45.7% (active)
2,CN(CCc1ccccn1)C(=O)c1ccc(OC2CCN(CCc3ccccc3)CC2)cc1,21.1% (inactive)
3,Cc1cccc(OCC(O)CN2CCN(CCN3C(=O)c4cccc5cccc(c45)C3=O)CC2)c1C (stereo not drawn),42.9% (active)
4,COc1ccc(-c2nc(CS(=O)CC(=O)NCc3ccccn3)c(C)o2)cc1 (stereo not drawn),9.85% (inactive)
5,CCC(=O)c1ccc(OCC(O)CN2CCN(c3cccc(C(F)(F)F)c3)CC2)cc1 (stereo not drawn),62.3% (active)
6,O=C(Cc1ccc(-n2c(=O)[nH]c3ccccc3c2=O)cc1)N1CCN(c2cccc(Cl)c2)CC1,48.3% (active)
7,CCN(CC)c1ccc(C(=O)NNC(=O)CCc2nc3ccccc3c(=O)[nH]2)cc1,1.17% (inactive)
8,O=[N+]([O-])c1ccc(N2CCN(CC(O)COc3ccccc3)CC2)cc1 (stereo not drawn),29.1% (active)
9,O=C(CCCN1C(=O)c2cccc3cccc(c23)C1=O)N1CCN(Cc2ccc3c(c2)OCO3)CC1,55.4% (active)
10,O=C1C2CCCN2C(=O)N1CCCCN1CCN(c2cccc(C(F)(F)F)c2)CC1 (stereo not drawn),55.6% (active)
11,CCN(CC)C(=O)CC1(c2ccccc2OC)CCOC(C(C)C)C1 (stereo not drawn),4.28% (inactive)
12,Cc1nn(Cc2ccccc2)c(C)c1CNC(=O)c1ccc(F)c(S(=O)(=O)N2CCOCC2)c1,-0.54% (inactive)
13,O=C(CCCN1C(=O)CSc2ncccc21)N1CCN(c2cccc(C(F)(F)F)c2)CC1,60.9% (active)
14,O=C(c1ccco1)N1CCN(C(=S)Nc2cc(F)cc(F)c2)CC1,44.1% (active)
15,Cc1ccc(/C=N/NC(=O)C(NC(=O)c2ccccc2)c2n[nH]c(=O)c3ccccc23)cc1 (stereo not drawn),56.2% (active)
16,COc1ccc(N2CC(C(=O)NCCN3C(=O)S/C(=C\c4cccnc4)C3=O)CC2=O)c(OC)c1 (stereo not drawn),6.43% (inactive)
17,O=C(CC1SC(N2CCCC2)=NC1=O)Nc1ccc(C(=O)NCCc2ccc(F)cc2)cc1 (stereo not drawn),43.7% (active)
18,CCOc1ccc(C(=O)NC(=S)Nc2ccc(N3CCOCC3)c(Cl)c2)cc1[N+](=O)[O-],21.8% (inactive)
19,N#Cc1ccc(C2=CC(=O)C[C@H](c3ccc(Cl)cc3)C2)cc1,42% (active)
20,CCCCCC1CCC(c2nnc(SCC(C)=O)o2)CC1 (stereo not drawn),37.8% (active)
21,CCc1ccc(NC(=O)c2ccc(Cn3cc([N+](=O)[O-])cn3)cc2)cc1,19.7% (inactive)
22,Cc1ccc(N2CCN(C3=NC(=O)/C(=C\c4cccs4)S3)CC2)cc1,56.2% (active)
23,CCC(CC)COC(=O)C1=C(C)NC(=O)NC1c1ccc([N+](=O)[O-])cc1 (stereo not drawn),48.5% (active)
24,CCOC(=O)c1cc2cc(-c3c(C(=O)OCC)oc4cc(O)cc(O)c4c3=O)ccc2o1,36.7% (active)

row,SMILES,inhibition
1,O=C(COc1ccc(Cl)cc1)N1CCN(c2cccc(C(F)(F)F)c2)CC1,63.1% (active)
2,Cc1cc(C)c(C#N)c(SCc2[nH]nc3c2C(c2ccccc2)C(C#N)=C(N)O3)n1 (stereo not drawn),48.2% (active)
3,O=[N+]([O-])c1ccc(Oc2ccc(F)cc2Br)c2ccncc12,33.5% (active)
4,CC(=O)N1c2ccc(S(=O)(=O)N3CCC(C(=O)N4CCN(c5ccccc5)CC4)CC3)cc2CC1C (stereo not drawn),47.4% (active)
5,Cc1cc(OCCCN2CCN(Cc3ccccc3)CC2)ccc1[N+](=O)[O-],40.4% (active)
6,COCCOC(=O)c1sc(=S)n(CCOC)c1N,21.3% (inactive)
7,Nc1[nH][nH]c(=O)c1N=Nc1ccc2c(c1)OCO2,1.18% (inactive)
8,Cc1nc([N+](=O)[O-])cn1CC(=O)Nc1ccc(Cl)cc1,34.4% (active)
9,COc1ccc(C(C#N)Nc2ccc(C)cc2)cc1 (stereo not drawn),3.09% (inactive)
10,O=C(c1cc(-c2ccc(Cl)cc2)on1)N1CCN(c2ccccc2)CC1,2.82% (inactive)
11,O=C(Nc1ccc(N2CCN(C(=O)c3cccs3)CC2)cc1)c1cccnc1Cl,37.2% (active)
12,O=C(COc1ccc(NC(=O)c2ccccc2[N+](=O)[O-])cc1)c1ccc(F)cc1,34.8% (active)
13,CSc1cccc(NC(=O)CN2C(=O)COc3ccc(S(=O)(=O)N4CCOCC4)cc32)c1,33.8% (active)
14,N#Cc1cc([N+](=O)[O-])ccc1Oc1cccc(/C=N/NC(=O)c2ccc(Cl)cc2)c1,15.7% (inactive)
15,Cc1ccc(C(c2sc3nc(C)nn3c2O)N2CCN(c3ccc(F)cc3)CC2)cc1 (stereo not drawn),30% (active)
16,Cc1nc([N+](=O)[O-])cn1CC(=O)Nc1ccc2c(c1)OCO2,26.8% (active)
17,CC(=O)c1ccc(N2CCN(C(=O)C3CCN(S(=O)(=O)c4ccc5c(c4)CC(C)N5C(=O)C4CC4)CC3)CC2)cc1 (stereo not drawn),72% (active)
18,COc1ccc(CCNc2nc(-c3cccc(NC(C)=O)c3)cs2)cc1OC,3.07% (inactive)
19,Cc1nn2c(=O)cc(COC(=O)c3ccc(NC(=O)C(C)(C)C)cc3)nc2s1,27.5% (active)
20,CCCCCCOc1ccc(OC(=O)c2cccnc2)cc1,59.1% (active)
21,O=C(Nc1ccc(N2CCN(C(=O)c3ccccc3)CC2)c(Cl)c1)c1cccnc1,27% (active)
22,COc1ccccc1C(=O)NC(CCSC)C(=O)N1CCN(C/C=C/c2ccccc2)CC1 (stereo not drawn),31.7% (active)
23,CCC(=C/c1sc2ccc3ccccc3c2[n+]1C)/C=C1\Sc2ccc3ccccc3c2N1C,0.49% (inactive)
24,COc1ccc(N2CCN(C(=O)c3ccc(N4CCCCS4(=O)=O)cc3)CC2)cc1,56.2% (active)
